# Laboratory results: PubChem BioAssay (Tox21)
# Results filed as inconclusive are left out. Active and inactive are the calls of the source. The call rests on the fitted dose curve; in most records, active means well fitted cell-killing curve with a large enough effect in the repeat runs; inconclusive means weak or mixed curves, or effect the other way; inactive means flat fitted curve, though single readings scatter.
# Assay: cAMP Responsive Elements (CRE) small molecule agonists, cell-based qHTS assay: qHTS cell viability counter screen (AID 2060914);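 further: viability read after 3 h of compound exposure; nearly all actives have a fitted effect of over 50% in size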
# Conditions: CRE-bla HEK293T viability, CellTiter-Glo luminescence, 5 h; series mostly up to 92.4 µM; activity change, negative = cytotoxicity: at the top concentration
# From the text: National Center for Advancing Translational Sciences [NCATS]
# Division of Preclinical Innovation [DPI]
# U.S. Environmental Protection Agency [EPA]
# National Institutes of Environmental Health Sciences [NIEHS]
# National Toxicology Program [NTP]
# U.S. Food and Drug Administration [FDA]
# CREB (cyclic-AMP Responsive Element Binding Protein) is a cellular transcription factor. It binds to certain DNA sequences called cAMP Responsive Elements (CRE) and regulates the transcription of the genes. […] This cell line can be used to find agonists/antagonists of the cyclic AMP signaling pathway. The activation of the report gene under culture conditions can be detected by fluorescence intensity. This cell line has been used to screen the Tox21 10K compound library to identify agonists that induce oxidative stress. The cytotoxicity of the Tox21 compound library against the CRE-bla cell line was tested in parallel by measuring the cell viability using CellTiter-Glo assay (Promega, Madison, WI) in the same wells.
# Tox21 Assay Protocol Summary:
# CRE-bla Hek 293T cells were suspended in assay medium (DMEM containing 10% dialyzed FBS, 0.1 mM NEAA, 1 mM sodium pyruvate and 25 mM HEPES) and dispensed at 2,000 cells/5 uL /well into 1536-well black wall/clear bottom plates using a Multidrop Combi (ThermoFisher Scientific, Waltham, MA) dispenser. After the assay plates were incubated at 37 C/5% CO2 for 18 hrs, 23 nL of compounds dissolved in DMSO, positive controls or DMSO only was transferred to the assay plate by a pintool workstation (Kalypsys, San Diego, CA). After the plates were incubated at 37 C/5% CO2 for 3 hrs, 1 uL of LiveBLAzer B/G FRET substrate (Invitrogen, Carlsbad, CA) was added to each well using Bioraptr Flying Reagent Dispenser (FRD, Aurora Discovery, San Diego, CA). The plates were incubated at room temperature for 2 h, then fluorescence intensities were measured using an Envision plate reader (PerkinElmer, Shelton, CT) at Excitation 405nm, Emission 460nm and 530nm. The % activity was determined from the ratio of 460nm/530nm. For cell viability readout that measures cytotoxicity, 4 uL /well of CellTiter-Glo reagent was added into the assay plates using Bioraptr FRD. After 30 min incubation at room temperature, the luminescence intensity in the assay plates was measured using a ViewLux (PerkinElmer, Shelton, CT) plate reader.
# On the % scale 0 is the no-effect control and ±100 the full control effect; potency means the concentration at half of the fitted maximal effect.
SMILES,Potency,"activity change, negative = cytotoxicity"
NC(=O)N1c2ccccc2C=Cc2ccccc21,inactive,–
CCc1cc(C(N)=S)ccn1,inactive,–
CC(=O)[C@]1(O)Cc2c(O)c3c(c(O)c2[C@@H](O[C@H]2C[C@H](N)[C@H](O)[C@H](C)O2)C1)C(=O)c1ccccc1C3=O,–,12.2% [at 42.5 µM] (inactive)
CCN(CC)C(=O)c1ccc(O)c(OC)c1,–,5.88% [at 42.5 µM] (inactive)
COc1cc([N+](=O)[O-])ccc1N,–,-8.77% (inactive)
O=[N+]([O-])c1cncn1CCN1CCOCC1,–,-5.91% [at 42.5 µM] (inactive)
C=C(C)C(=O)OCC(O)COc1ccc(C(C)(C)c2ccc(OCC(O)COC(=O)C(=C)C)cc2)cc1 (stereo not given),61.1 µM (active),–
O=S1(=O)OC(c2ccc(O)cc2)(c2ccc(O)cc2)c2ccccc21,inactive,–
CC1=CC(=O)CC(C)(C)C1(O)/C=C/C(C)=C\C(=O)O (stereo not given),–,-5.1% (inactive)
C#Cc1ccc(-c2ccccc2F)cc1,–,-12.9% [at 42.5 µM] (inactive)
O=NN(CCCl)C(=O)NC1CCCCC1,–,-10.2% [at 42.5 µM] (inactive)
COc1ccc2nc(N)sc2c1,inactive,–
CC1=CC[C@H](C(C)C)C=C1,–,-9.59% (inactive)
C[C@@H]1CCN(C(=O)[C@H](CCCN=C(N)N)NS(=O)(=O)c2cccc3c2NC[C@H](C)C3)[C@@H](C(=O)O)C1,–,-0.703% [at 42.5 µM] (inactive)
CCOc1ncc(F)c(=O)[nH]1,–,-1.93% [at 42.5 µM] (inactive)
O=c1c(-c2ccc(O)cc2)coc2cc(O)ccc12,inactive,–
CN(C)c1ccc(N=Nc2ccccc2C(=O)O)cc1,–,0.549% (inactive)
O=[N+]([O-])c1ccc(Cl)cc1Cl,–,6.32% (inactive)
C=CCCCCCCCCCCCCCCCC,–,-18.5% [at 8.39 µM] (inactive)
Cc1ccc(O)c(-n2nc3ccccc3n2)c1,–,-27.5% [at 42.5 µM] (inactive)

SMILES,Potency,"activity change, negative = cytotoxicity"
CCCCc1ccc(N)cc1,–,1.45% (inactive)
CCc1cccc(CC)c1N(COC)C(=O)CS(=O)(=O)O,–,-7.18% (inactive)
CCCCCCCC/C=C\CCCCCCCC(=O)OCC,–,0.225% (inactive)
CCCC(=O)O[C@]1(C(=O)CO)CC[C@H]2[C@@H]3CCC4=CC(=O)CC[C@]4(C)[C@H]3[C@@H](O)C[C@@]21C,–,3.94% [at 42.5 µM] (inactive)
COCCOc1cc2cc(C(=O)NC3CCN(C(C)C)CC3)n(CC(=O)Nc3ccc(Cl)cn3)c2cn1,–,-13.4% (inactive)
C[Si]1(C)O[Si](C)(C)O[Si](C)(C)O[Si](C)(C)O[Si](C)(C)O1,–,-0.0261% (inactive)
CCC(C)(O)CCC=C(C)C (stereo not given),–,-4.59% (inactive)
CN(C)[C@@H](CCOc1cccc2ccccc12)c1ccccc1,–,2.58% [at 42.5 µM] (inactive)
CC(=O)OCCc1ccccc1,–,19.2% (inactive)
O=C(Cl)c1ccc([N+](=O)[O-])cc1,–,2.03% (inactive)
C=CC(=O)OCC(Br)CBr (stereo not given),–,1.14% (inactive)
CC(O)CN (stereo not given),–,29.6% (inactive)
CC(C)(C)c1ccc(C=O)cc1,–,5.26% (inactive)
CN1CCN(N)CC1,–,3.32% [at 42.5 µM] (inactive)
CN1C(C(=O)Nc2ccccn2)=C(O)c2sccc2S1(=O)=O,–,2.75% [at 42.5 µM] (inactive)
CC(=O)Nc1ccc(CC(=O)O)cc1,inactive,–
CC(C)(C)CC(C)(C)N,–,-10.4% (inactive)
CCCC[O][Al]([O]CCCC)[O]CCCC,–,3.14% (inactive)
O=C(NC1CCN(CCc2c[nH]c3ccccc23)CC1)c1ccccc1,–,0.955% [at 42.5 µM] (inactive)
CCOC(=O)NCCC[Si](OCC)(OCC)OCC,–,-6.43% (inactive)
